High-throughput results from PubChem.
SW480 rerep = induces DNA re-replication in SW480 colon adenocarcinoma cells. SW480 DNA re-replication, Hoechst DNA content imaging, 48 h. AID 624297. Potency, µM (doses to about 46.1 µM), usual class: activators. hit rate 1.8% among 340,000; note: nearly all actives have a fitted effect of over 55% in size
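Image-based DNA-content assay: after two days of treatment, nuclei were labelled with the DNA dye Hoechst and imaged, and hits were compounds raising the count of nuclei showing high fluorescence intensity.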
MCF10A rerep = induces DNA re-replication in MCF 10a normal breast cells | hit rate 2.9% among 350,000 | Potency, µM (highest dose often 46.1 µM), actives largely listed as activators | MCF 10A DNA re-replication, Hoechst nuclear intensity, 48 h; note: nearly all actives have a fitted effect of over 50% in size
KB-V1 MDR tox = kills drug-selected multidrug resistant KB-V1 cells. KB-V1 MDR cells viability, CellTiter-Glo, 72 h. Potency, µM (titrated, usually from 46.1 µM), actives largely listed as cytotoxic. hit rate 3.4% among 400,000; note: nearly all actives have a fitted effect of over 60% in size
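Readout: CellTiter-Glo luminescence, 10 min after addition. Cells: KB-V1 MDR subline, 72 h at 37 degrees C with compound. Analysis: corrected, normalized data fitted to concentration-effect curves.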
KB-3-1 cytotox = kills parental KB-3-1 adenocarcinoma cells. KB-3-1 viability, CellTiter-Glo ATP luminescence, 72 h. Potency, µM (titrated, usually from 46.1 µM), usual class: cytotoxic. hit rate 1.4% among 400,000; note: nearly all actives have a fitted effect of over 60% in size
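Parental KB-3-1 viability, qHTS format: 72 h compound exposure, 37 °C; CellTiter-Glo; media-only wells and DMSO plates as controls; concentration-effect fits on corrected data.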
RGS4 inhibitor = inhibitors of human regulator of G protein signaling 4. hit rate 0.039% among 390,000. Potency, µM (series often up to 114 µM), hits mostly inhibitors. AID 504845. P49798. Transcreener GDP fluorescence polarization, RGS4-accelerated GTP hydrolysis; note: nearly all actives have a fitted effect of over 75% in size
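MLSMR compounds (23 nl, pin-transferred) preincubated 10 min at room temperature with a 500nM (2x) first reagent, then RGS4 at 900nM (2x) plus Transcreener GDP mix added; fluorescence polarization (620/688 nm) read before and after 90 min at 30 °C.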
PTAP TSG101 blk = blocks PTAP/TSG101 interaction to inhibit HIV-1 budding | Q99816 | Fluorescence polarization, FITC-PTAP peptide / Tsg101 binding | Potency, µM (titrated, usually from 115 µM), usual class: inhibitors | 340,000 tested, under 10 active; active = well fitted inhibition curve with a large enough effect in the main read-out, with a control signal flat, not every such curve was filed as active; inconclusive = small, poorly fitted or top-dose-only effect, or effect the other way, or a change in a side signal; inactive = no such curve, though single readings can be large or run the other way
Target sequence (Q99816 whole entry, looked up): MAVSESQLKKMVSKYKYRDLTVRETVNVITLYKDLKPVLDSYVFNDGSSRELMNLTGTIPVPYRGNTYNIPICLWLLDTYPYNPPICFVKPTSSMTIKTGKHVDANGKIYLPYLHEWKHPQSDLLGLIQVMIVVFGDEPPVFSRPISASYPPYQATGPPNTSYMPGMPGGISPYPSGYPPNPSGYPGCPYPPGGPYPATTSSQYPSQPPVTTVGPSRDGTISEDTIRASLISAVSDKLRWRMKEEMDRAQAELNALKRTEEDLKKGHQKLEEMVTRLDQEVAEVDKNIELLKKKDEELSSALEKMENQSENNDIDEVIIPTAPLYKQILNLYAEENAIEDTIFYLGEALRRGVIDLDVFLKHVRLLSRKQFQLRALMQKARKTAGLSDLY
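Compounds were pin-transferred onto Tsg101 binding domain (10 uM final) in HEPES pH 7.5 buffer, then FITC-PTAP peptide was added at 50 nM final. After 20 min at RT, polarization reported peptide displacement across a qHTS concentration series.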
Hits are given with their value; - = inactive; ? = inconclusive; . = not tested or not shown. An excerpt weighted towards active compounds, which were near 6.6% of everything screened. Unless noted, calls come from the whole dose curve; as a rule, active = well fitted curve in the direction sought with a large enough effect; inconclusive = small, poorly fitted or top-dose-only effect, or another doubt; inactive = no such curve, though single readings can be large; an effect the other way counts as inactive or inconclusive.

SMILES | SW480 rerep | MCF10A rerep | KB-V1 MDR tox | KB-3-1 cytotox | RGS4 inhibitor | PTAP TSG101 blk
Cc1onc(-c2ccccc2)c1C(=O)N1CCN(Cc2ccccc2)CC1 | - | - | 23µM | - | - | -
Clc1ccc2nc(-c3ccccc3)cn2c1 | - | - | - | - | - | -
CCOC(=O)c1ccc(N2CCN(c3cc(C)ccc3C)CC2)c(NC(=O)Nc2ccc(Cl)cc2)c1 | . | . | . | . | - | .
COc1ccc(S(=O)(=O)NCc2ccncc2)cc1NC(=O)c1ccccc1F | - | - | - | - | - | -
CCCc1nn2c(=O)cc(COC(=O)c3ccccc3NC(=O)c3ccc(Cl)cc3)nc2s1 | . | . | . | . | - | .
Cc1ccc(NC(=O)CSc2cc(=O)n(C)c3ccc(Cl)cc23)c(Br)c1 | . | . | - | - | - | .
Cc1oc(-c2cccs2)nc1CN1CCN(CCC(C)C)C(CCO)C1 (stereo unspecified) | ? | 23µM | - | - | - | -
Cc1c(C(=O)NCc2cccnc2)oc2ccc(S(=O)(=O)N3CCCCCC3)cc12 | - | - | 5.17µM | ? | - | -
Cc1ccc(NC(=O)c2cccc(OCc3c(C)noc3C)c2)cc1S(=O)(=O)Nc1ccccc1Cl | ? | ? | 7.31µM | - | - | -
CCOc1ccc(N(CC(=O)Nc2ccccc2OC)S(C)(=O)=O)cc1 | ? | ? | ? | ? | - | -
COC(=O)c1c(NC(=O)c2cccs2)sc2c1CCC(C)C2 (stereo unspecified) | - | - | - | - | - | -
Cc1ccc(C)c(C(=O)COC(=O)c2ccccc2N2C(=O)C3C4CCC(C4)C3C2=O)c1 (stereo unspecified) | - | - | 4.11µM | - | - | -
COc1cccc(OC)c1-c1nn2c(-c3ccco3)nnc2s1 | - | - | - | - | - | -
NS(=O)(=O)c1ccc(S(=O)(=O)N2CCN(c3nc(-c4cccs4)nc4ccccc34)CC2)cc1 | . | . | - | - | - | .
O=C(Nc1nc(-c2ccccn2)cs1)c1cc2ccccc2o1 | ? | ? | ? | ? | - | -
O=[N+]([O-])c1ccc(/C=N/N=C/c2ccc([N+](=O)[O-])o2)o1 | - | 2.6µM | 8.2µM | ? | - | -
CCOc1ccc(/C=N/NC(=O)c2c(C)n(C)c3ccc(OC)cc23)cc1 | ? | 12µM | 13µM | 8.2µM | - | -
Nc1nc(CCl)nc(N(c2ccccc2)c2ccccc2)n1 | 1.2µM | ? | 16µM | ? | - | -
Cc1cc(C)cc(NC(=O)N2CCC3(CC2)Oc2ccccc2C(=O)N3Cc2ccccc2F)c1 | . | . | . | . | - | .
O=[N+]([O-])c1ccc2nc(SCc3ccccc3Cl)sc2c1 | - | 13µM | - | - | - | -
O=C(NC1CCCCCC1)C1CCN(C(=O)N2CCOc3ccccc32)CC1 | . | . | - | - | - | .
CN(Cc1ccc(OC(F)F)cc1)C(=O)c1cccc(S(=O)(=O)N2CCN(Cc3ccccc3)CC2)c1 | - | - | ? | 15µM | - | -
COc1cc(NC(=O)NC(C)c2c(-n3cccc3)sc3c2CCN(C)C3)cc(OC)c1 (stereo unspecified) | . | . | - | - | - | .
COc1cccc(/C=N/Nc2nc3ccccc3n3cnnc23)c1O | ? | ? | 6.5µM | ? | - | -
Cc1cccc(NC(=O)C[n+]2ccc(N(C)C)cc2)c1 | - | ? | - | 13µM | - | -
CCc1c(C)c(C#N)c2nc3ccccc3n2c1NCCCN(C)C | . | . | - | - | . | .
Cc1noc(C)c1S(=O)(=O)N(CC(=O)NCc1ccccc1Cl)c1ccc(C(C)C)cc1 | . | . | - | - | - | .
O=C1C(C=Nc2ccccc2)=C(O)c2ccccc21 | - | - | - | - | - | -
Cc1ccc2c(c1)C(=O)C(=O)N2CCOc1ccccc1 | 4.1µM | - | ? | ? | - | -
